In PubChem BioAssay AID686979 (National Center for Advancing Translational Sciences (NCATS), 2013) one finds Potency and activity change, negative = growth inhibition data, which are given here for 62 molecules.

Hit rate of the full screen: of about 420,000 compounds, about 50,000 (12%) were called active. Where a call stands in place of a potency, no number is given. Roughly 26% stayed inconclusive and do not appear here. The full list was thinned out, with actives kept by preference. Unmarked numbers belong to inactive results. The call rests on the fitted dose curve; in most records, active means well fitted inhibition curve with a large enough effect; inconclusive means small, poorly fitted or top-dose-only effect; inactive means flat fitted curve, though single readings scatter.
Potency means the concentration at half of the fitted maximal effect.

This experiment is described as follows: qHTS for Inhibitors of human tyrosyl-DNA phosphodiesterase 1 (TDP1): qHTS in cells in presence of CPT. Further: nearly all actives have a fitted effect of over 55% in size. The settings on record: chicken DT40 Tdp1-/-;hTDP1 cells + 20 nM CPT, ATP luminescence, 48 h; series mostly up to 46.2 µM. An outline of the steps: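 Chicken DT40 Tdp1-/- cells complemented with human TDP1, 400 cells/well, exposed to compounds plus 20 nM camptothecin for at least 48 h at 37 C; viability read as ATP content by CellTiter-Glo luminescence.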
In general terms: Quantitative high-throughput screening tests each substance at several concentrations.
For `CC(C)(C)CC(=O)Nc1nnc(SCC(=O)NCc2cccs2)s1`, the Potency entry is “inactive”.

For the molecule `COc1ccc(CC(=O)OC(C)C(=O)Nc2ccc(S(N)(=O)=O)cc2)cc1` (configuration not stated), the Potency entry was “inactive”.

Regarding `COc1ccc(/C=C(\C#N)C(=O)OCC(=O)N(C)C2CCS(=O)(=O)C2)cc1` (configuration not stated), the Potency result is “inactive”.

For `CC(C)CC(=O)NC(=S)NCc1ccccc1`, the Potency entry was “inactive”.

With `O=C(N/N=C/c1coc2ccccc2c1=O)c1cc2ccccc2o1`, the Potency entry is “inactive”.

Turning to `COCC1CCCCN1C(=O)c1cc(COc2ccc(C)c(C)c2)on1` (configuration not stated), the Potency is 20.6 µM (active).

As for `COC(=O)c1ccccc1NC(=O)C1CC(=O)N(c2ccc(OC)cc2)C1` (configuration not stated), the Potency result was “inactive”.

Regarding `COc1ccc(OCCn2ccnc2C)cc1`, the Potency result was “inactive”.

In the case of `CSc1nc(-c2ccc(F)cc2)nc2c1Cc1c(CO)cnc(C)c1O2`, the Potency result is “inactive”.

On to `CCn1cc(S(=O)(=O)c2cccc(C)c2)c(=O)c2cc(F)c(N3CCN(C)CC3)cc21`, for which the Potency result was “inactive”.

Turning to `CCCCC(=O)Nc1c2c(nn1-c1ccc([N+](=O)[O-])cc1)CS(=O)(=O)C2`, the Potency entry is “inactive”.

In the case of `Cc1cc2ccccc2n1CCC(=O)O`, the Potency entry was “inactive”.

For the molecule `Cc1ccc(NC(=O)Cn2c(C)csc2=O)cc1`, the Potency entry is “inactive”.

Regarding `Cc1nc2ccccn2c(=O)c1NC(=O)c1c(F)cccc1F`, the Potency result was “inactive”.

For the molecule `Cc1ccc(NN=C2C(=O)OC(C)(C)OC2=O)c(C)c1`, the Potency result was “inactive”.

As for `O=C(Nc1c2c(nc3ccccc13)CCCC2)c1ccccc1Br`, the Potency entry is “inactive”.

On to `Cn1c(=O)c2c(ncn2CCc2ccccc2)n(C)c1=O`, for which the Potency result is “inactive”.

For the molecule `CCC(=O)N1CCc2cc(S(=O)(=O)NC(C(=O)NCCc3ccc(C)cc3)C(C)C)ccc21` (configuration not stated), the Potency entry was “inactive”.

For the molecule `CCCN(CCC)S(=O)(=O)c1ccc(C(=O)Nc2sc3c(c2C(=O)OC)CCN(CC)C3)cc1`, the Potency was 16.4 µM (active).

As to `Cc1ccc(C(=O)NCC(=O)OCC(=O)NC2CCCCCCC2)cc1`, the Potency entry was “inactive”.

For the molecule `CCOc1cccc(-c2nnc(SCC(=O)NC3CC3)n2C)c1`, the Potency result was “inactive”.

In the case of `Cc1nn(-c2ccccc2)c2c1C(c1ccc(F)cc1)C(C#N)=C(N)O2` (configuration not stated), the Potency result was “inactive”.

Consider `O=C(CN1C(=O)NC(Cc2c[nH]c3ccccc23)C1=O)Nc1ccccc1C(F)(F)F` (configuration not stated), for which the Potency result was “inactive”.

For the molecule `CCC(=O)c1ccc(OCC(=O)OCC(=O)N2CCc3ccccc3C2)cc1`, the Potency result was “inactive”.

Consider `O=C(Nc1ccc(C2CC2(Cl)Cl)cc1)c1cccc([N+](=O)[O-])c1` (configuration not stated), for which the Potency is 23.1 µM (active).

Take `Cc1ccc2cc(C)c(N3CCN(c4ccc(F)cc4)CC3)nc2c1`: the Potency entry is “inactive”.

`CCC1(CC)NC(=O)N(CC(=O)OCC(=O)c2cc(C)c(C)cc2C)C1=O`: the Potency result is “inactive”.

Turning to `COc1cccc(NC(=O)C(Sc2nnnn2C)c2ccccc2)c1` (configuration not stated), the Potency entry was “inactive”.

With `COc1ccc(C2C(C(C)=O)=C(O)C(=O)N2Cc2cccnc2)cc1` (configuration not stated), the Potency entry was “inactive”.

`CC(C(=O)N(C)CC(=O)Nc1ccccc1C(F)(F)F)N1C(=O)c2ccccc2C1=O` (configuration not stated): the Potency result was “inactive”.

For `CC1=C(C)CC(C(=O)NNC(=O)c2csc3c2CCC(C(C)(C)C)C3)C(C(=O)O)C1` (configuration not stated), the Potency result was “inactive”.

As to `COc1ccc(Cn2c(=O)c3oc4ccccc4c3n(CC(=O)Nc3ccc(F)cc3F)c2=O)cc1`, the Potency entry was “inactive”.

In the case of `COc1ccc(CN2CCOc3c(cc(-c4ncc(C(F)(F)F)cc4Cl)cc3OCC3CCCO3)C2)c(O)c1` (configuration not stated), the Potency result is “inactive”.

Take `CS(=O)(=O)N(CC(=O)Nc1ccc(F)cc1)C1CCCCC1`: the Potency result is “inactive”.

Turning to `Cc1cccc(C)c1NC(=O)C(c1cccc(F)c1)N1CCN(C)CC1` (configuration not stated), the Potency result was “inactive”.

Regarding `O=C1CCC(=O)N(c2ccccc2)N1`, the Potency result was “inactive”.

`COc1ccc(Nc2cc(=O)oc3ccccc23)cc1`: the Potency was 2.91 µM (active).

For the molecule `Cc1cc(C(=O)NNC(=O)CCC2CCCCC2)c(C)o1`, the Potency result was “inactive”.

Turning to `Cc1cc(C(=O)N/N=C/c2ccc(N3CCOCC3)cc2)c(C)o1`, the Potency result was “inactive”.

`Cc1ccc(-c2csc(NNC(=O)c3ccccc3)n2)cc1`: the Potency was 4.11 µM (active).

For the molecule `CCN(CC)CCNCc1ccc(OCc2ccc(Cl)nc2)c(OC)c1`, the Potency entry was “inactive”.

For `COc1ccccc1C(CNC(=O)c1ccc(C)c(S(=O)(=O)N2CCCCC2)c1)N(C)C` (configuration not stated), the Potency entry was “inactive”.

Turning to `COc1cc([N+](=O)[O-])ccc1NC(=O)COC(=O)CCOc1ccc(C)cc1`, the Potency is 6.51 µM (active).

Take `COC(=O)c1sc(NC(=O)COC(=O)C2CCC2)c(C(=O)OC)c1C`: the Potency result is “inactive”.

For the molecule `CC(C)(C)c1ccccc1NC(=O)CN1C(=O)NC2(CCCC2)C1=O`, the Potency result was “inactive”.

Turning to `N=C1C(c2nc3ccccc3s2)=C(O)CN1NC(=O)c1ccc([N+](=O)[O-])cc1`, the Potency is 20.6 µM (active).

Take `CC1=C(C(=O)N2CCOCC2)CC(CC(=O)NCc2cccs2)C(=O)N1CCCN1CCCC1=O` (configuration not stated): the Potency result was “inactive”.

For `Cn1nnnc1SCC(=O)Nc1cccc(S(=O)(=O)N2CCCCC2)c1`, the Potency result was “inactive”.

As for `CCn1c(CNC(=O)c2cc(OC)c(OC)c(OC)c2)cc2cc(C)ccc21`, the Potency is 20.6 µM (active).

For `Cc1nc2nc[nH]n2c(=O)c1NC(=O)c1cccc(OCC(C)C)c1`, the Potency result was “inactive”.

As for `O=C(CN1C(=O)NC2(CCCC2)C1=O)Nc1cc(C(F)(F)F)ccc1N1CCOCC1`, the Potency result was “inactive”.

For `Cc1noc(C)c1NC(=O)Nc1cccc2c1O[C@H](CN(C)S(=O)(=O)c1c(C)noc1C)[C@@H](C)CN([C@H](C)CO)C2=O`, the Potency entry was “inactive”.

`COc1cc(NC(=O)C2=CC(c3ccco3)=NS(=O)(=O)N2C)cc(OC)c1OC`: the Potency result was “inactive”.

Turning to `Cn1cc(CCC(=O)NC2CC2)c2ccccc21`, the Potency result is “inactive”.

Consider `CCOc1ccc(-c2nc(N)ncc2-c2ccccc2OC)c(O)c1`, for which the Potency was 20.6 µM (active).

Consider `Cc1cc(C)c(C#N)c(SCc2[nH]nc3c2C(c2ccccc2)C(C#N)=C(N)O3)n1` (configuration not stated), for which the Potency entry is “inactive”.

For the molecule `Cc1ccc(N=Nc2c(C)[nH]n(-c3ccccc3)c2=O)cc1`, the Potency entry is “inactive”.

In the case of `CCOC(=O)c1c(/N=C/c2cc(C)ccc2O)sc2c1CCC2`, the Potency entry was “inactive”.

As to `CCC/C(C)=N\Nc1nc2c(c(=O)n(C)c(=O)n2C)n1C`, the Potency is 18.4 µM (active).

As for `Nc1c(N(CCCO)C(=O)C2CCCC2)c(=O)[nH]c(=O)n1Cc1ccccc1`, the Potency entry is “inactive”.

For `Cc1cccc(NC(=O)c2cccc(C(F)(F)F)c2)c1`, the Potency entry was “inactive”.

Turning to `COc1ccc(CCNc2ncnc3sc(C(=O)N4CCCC4)c(C)c23)cc1OC`, the activity change, negative = growth inhibition was 3.59% [at 9.04 µM].
